Measured values: PMC5540273 (PLoS ONE, 2017)

Key:
Conditions in all cases: concentration: 1 μM,replicates: in singlicate; n = 1
DCAMKL2 = tested on: T1, DCAMKL2
T1 construct: gene DCLK2

DCAMKL3 = tested on: T2, DCAMKL3
T2 construct: gene DCLK3

DDR1 = tested on: DDR1
DDR2 = tested on: DDR2
DLK = tested on: T3, DLK
T3 construct: gene MAP3K12

DMPK2 = tested on: T4, DMPK2
T4 construct: gene CDC42BPG

DMPK = tested on: DMPK
DRAK1 = tested on: T5, DRAK1
T5 construct: gene STK17A

DRAK2 = tested on: T6, DRAK2
T6 construct: gene STK17B

DYRK1A = tested on: DYRK1A
DYRK1B = tested on: DYRK1B
DYRK2 = tested on: DYRK2
EGFR = tested on: EGFR
EIF2AK1 = tested on: EIF2AK1
EPHA1 = tested on: EPHA1
EPHA2 = tested on: EPHA2
EPHA3 = tested on: EPHA3
EPHA4 = tested on: EPHA4
EPHA5 = tested on: EPHA5
EPHA6 = tested on: EPHA6
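Note: KINOMEscan kinase panel screen.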

SMILES	%Inh (DCAMKL2)	%Inh (DCAMKL3)	%Inh (DDR1)	%Inh (DDR2)	%Inh (DLK)	%Inh (DMPK2)	%Inh (DMPK)	%Inh (DRAK1)	%Inh (DRAK2)	%Inh (DYRK1A)	%Inh (DYRK1B)	%Inh (DYRK2)	%Inh (EGFR)	%Inh (EIF2AK1)	%Inh (EPHA1)	%Inh (EPHA2)	%Inh (EPHA3)	%Inh (EPHA4)	%Inh (EPHA5)	%Inh (EPHA6)
O=C1NCCc2[nH]c(-c3ccncc3)cc21	0%	91.8%	17%	0%	8%	0%	13%	97.2%	100%	99.7%	97.6%	97.1%	0%	0%	2%	0%	0%	30%	31%	41%
COC(=O)c1cccc(NC(=O)NC2CCN(c3ccnc(Nc4cc(OC)c(OC)c(OC)c4)n3)C2)c1 (stereo not shown) [GSK1379767]	0%	0%	13%	55%	61%	27%	0%	0%	0%	0%	15%	2%	33%	0%	0%	16%	15%	6%	0%	0%
COC(=O)Nc1nc2cc(Oc3ccc(NC(=O)Nc4cc(C(F)(F)F)ccc4Cl)cc3)ccc2[nH]1.Cl [GW697465]	11%	31%	100%	98.3%	60%	0%	0%	2%	0%	0%	0%	0%	42%	0%	91%	96.2%	43%	92%	37%	93.7%
CN(c1ccc2c(c1)nc(NCc1ccc(F)cc1)n2C)c1ccnc(Nc2ccc(CS(C)(=O)=O)cc2)n1.Cl [GW813244]	0%	0%	98.4%	100%	0%	0%	0%	15%	7%	0%	4%	30%	18%	0%	0%	12%	5%	20%	0%	23%
OCCn1cc(-c2cnc3nnn(Cc4ccc5ncccc5c4)c3n2)cn1	0%	0%	0%	4%	0%	0%	0%	10%	12%	0%	19%	0%	0%	0%	0%	0%	0%	0%	0%	0%
NC(=O)Nc1sc(-c2ccc(F)cc2)cc1C(N)=O [GW789449]	0%	0%	11%	39%	38%	0%	0%	43%	70%	23%	52%	25%	23%	0%	60%	25%	0%	14%	7%	11%
Cc1n[nH]c2cc(Nc3ccnc(Nc4cccc(CN5CCOCC5)c4)n3)ccc12 [GW682569]	0%	0%	70%	55%	52%	0%	0%	53%	16%	2%	4%	25%	22%	0%	52%	14%	25%	17%	0%	17%
COc1cccc(CNC(=O)NC2CCN(c3ccnc(Nc4cc(OC)c(OC)c(OC)c4)n3)C2)c1 (stereo not shown) [GSK1379765]	8%	0%	1%	19%	61%	69%	0%	0%	0%	19%	17%	9%	28%	0%	11%	30%	0%	3%	0%	15%
O=C(Nc1ccccc1)c1cccc(Oc2ccc3nccn3n2)c1	40%	0%	45%	42%	1%	6%	11%	7%	14%	0%	28%	0%	3%	0%	7%	19%	0%	4%	0%	2%
Cc1ccc(Nc2ccnc(Nc3ccc4c(c3)CS(=O)(=O)C4)n2)cc1O.Cl [GW579362]	0%	0%	86%	78%	78%	30%	0%	45%	57%	38%	48%	88%	55%	17%	91.3%	83%	78%	53%	32%	53%
c1ccc(Oc2ccc(Nc3ccnc4ccc(-c5ccccn5)cc34)cc2)cc1 [GW407034]	0%	0%	14%	0%	49%	15%	0%	0%	0%	24%	0%	0%	82%	0%	31%	13%	0%	7%	90.6%	2%
